# From PubChem
# Compounds with a hit are over-represented: about 4.4% of the library has one in this group of screens.
# SKKanGAS inh = S. pyogenes SKKanGAS growth inhibitors in kanamycin, primary screen, streptokinase expression inhibitor project, SKKanGAS strain, BacTiter-Glo luminescence. inhibition, % at 7.5 µM. AID 1662, 2009. hit rate 1.3% among 300,000. 6 h;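 active = mean replicate score, as percent of positive control median, at least 50; inconclusive = mean below 50 but one replicate at or above 50; inactive = mean and every replicate below 50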;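 note: strain carries kanamycin resistance gene driven by streptokinase promoter and grows in 40 µg/ml kanamycin; loss of luminescence reflects streptokinase promoter inhibition or plain growth inhibition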
# PfHsp90 set2 = growth inhibition of PfHsp90-expressing yeast, primary screen, antimalarial PfHsp90 inhibitor project, S. cerevisiae, BacTiter-Glo luminescence, single point, set 2. BacTiter-Glo ATP, 48 h; yeast lacking PDR1 and PDR3 efflux regulators. inhibition, % at 9.4 µM. hit rate 0.32% among 310,000. AID 504621, 2011;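 active = every replicate shows inhibition above about 80%, whatever the replicate mean, limit read from the data; inconclusive = mean inhibition reaches the set limit but some replicate falls short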
# tim23-1 inh = growth inhibitors of tim23-1 mutant yeast, primary screen, luminescence, uHTS; S. cerevisiae tim23-1 growth, BacTiter-Glo luminescence, 24 h; inhibition, % at 20 µM; hit rate 1.3% among 330,000; AID 463212, 2010;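 active = growth inhibition of the mutant yeast at or above 50%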;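 note: temperature-sensitive mutant grown at 25 °C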
# TIM10 inh = growth inhibitors of isogenic TIM10 control yeast, primary screen, counter-screen for tim10-1 yeast inhibitor project, luminescence, uHTS; inhibition, % at 10 µM; S. cerevisiae TIM10 strain growth, BacTiter-Glo luminescence, 24 h; hit rate 1.4% among 330,000; AID 463195, 2010;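 active = inhibition of 40% or more at the single tested concentration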;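 note: wild-type TIM10 isogenic control strain grown at permissive 25 °C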
# tim10-1 inh = growth inhibitors of tim10-1 mutant yeast, primary screen, luminescence, uHTS; S. cerevisiae tim10-1 ts strain growth, BacTiter-Glo, 24 h; inhibition, % at 20 µM; hit rate 2.2% among 330,000; AID 463190, 2010;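 active = inhibition of at least 40%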;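 note: mutant grown at 25 °C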
# tim10 confirm = growth inhibitors of wild-type TIM10 yeast, confirmation, counter-screen for tim10-1 synthetic lethality project, single concentration, luminescence, S. cerevisiae; hit rate 63% among 4,600; shares compounds with TIM10 inh; inhibition, % at 10 µM; S. cerevisiae tim10 strain growth, BacTiter-Glo luminescence, 24 h;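 active = inhibition of yeast growth at or above a set limit in either of two replicates at 10 µM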; note: this counterscreen used the strain with wild-type TIM10
# tim23-1 confirm = tim23-1 mutant yeast growth inhibitors, confirmation, luminescence, single concentration | inhibition, % at 20 µM | shares compounds with tim23-1 inh | S. cerevisiae tim23-1 growth, BacTiter-Glo luminescence, 24 h | hit rate 83% among 4,400;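 active = inhibition above about 39% in either of two replicate wells at 20 µM, limit read from the data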;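 note: temperature-sensitive tim23-1 mutant grown at 25 °C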
# Hits are given with their value; n = inactive; u = inconclusive; x = no result shown.
SMILES,SKKanGAS inh,PfHsp90 set2,tim23-1 inh,TIM10 inh,tim10-1 inh,tim10 confirm,tim23-1 confirm
Cc1ccc(C[n+]2ccccc2)cc1,n,n,n,n,n,x,x
CCN(Cc1nc2cc(Cl)ccc2c(=O)[nH]1)C(=O)c1cccc(OCc2c(C)noc2C)c1,x,n,n,n,n,x,x
Cn1c(CSc2nc3ccccc3s2)nc2ccccc21,n,n,58,46,n,43,65
c1ccc(N/N=C(\Cc2nc3ccccc3[nH]2)c2ccccc2)cc1,n,n,58,48,n,n,60
CC[C@]1(c2ccccc2OC)ON(c2ccccc2C(F)(F)F)C1=O,x,x,57,40,n,69,62
COc1ccc2c(=O)c(-c3ccc(OC)c(OC)c3)coc2c1,n,n,n,n,n,x,x
COCCn1c(C)cc(/C=C(\C#N)C(=O)OCC(=O)Nc2ccc(S(N)(=O)=O)cc2)c1C,x,n,n,n,n,x,x
O=C(Nc1nc(-c2ccccc2)cs1)c1cccs1,n,n,53,44,n,n,55
O=C(Nc1ccc2nc3n(c(=O)c2c1)CCCCC3)c1ccccn1,n,n,55,46,n,36,68
C=CCn1c(SCC(=O)NCC2CCCO2)nc2sc(CC)cc2c1=O (stereo unspecified),x,n,n,n,n,x,x
Cc1nc2ccccc2n1Cc1ccccc1,n,n,n,n,n,x,x
Nc1c(C(=O)CSc2nc3ccccc3o2)c(=O)[nH]c(=O)n1C1CC1,x,n,n,n,n,x,x
CC(C)c1ccccc1NC(=S)NC1CCCCC1,n,n,n,46,n,n,x
COc1cc(C2c3cc4c(cc3CC3COC(=O)N32)OCO4)cc(OC)c1OC (stereo unspecified),x,n,x,x,x,x,x
COc1ccc(S(=O)(=O)n2nc(OCc3cccs3)cc2N)cc1,n,n,n,n,n,x,x
Nc1ccc(-c2cc(-c3cccc(N)c3)nc(-c3ccccc3)n2)cc1,n,n,n,n,n,x,x
O=C(Nc1nc2ccccc2s1)C1c2ccccc2Oc2ccccc21,n,n,51,45,n,46,58
Cc1cccc(N=Nc2cnc(N)s2)c1,n,n,52,n,n,x,53
Cc1nn(C)c(C)c1NC(=O)Nc1cccc(C(F)(F)F)c1,n,n,n,n,n,x,x
O=C(Nc1ccc(N2CCN(Cc3ccccc3F)CC2)cc1)c1ccc([N+](=O)[O-])o1,n,n,56,n,n,x,41
COC(=O)C1=C(C(=O)OC)[C@@H]2Nc3ccccc3[C@@]23C[C@@H](C(=O)OC)N(C(=O)c2cccs2)C3=N1,n,n,n,n,n,x,x
FC(F)(F)c1ccc(/C=N/n2c(C3CCCCC3)n[nH]c2=S)cc1,n,n,64,n,n,x,n
CCN1CCN(c2ccc(Nc3ccnc4ccccc34)cc2)CC1,x,n,n,n,n,x,x
Cc1ccc(/C(N)=N/OC(=O)c2ccc(C)cc2Cl)cc1,n,n,80,82,n,89,n
Cc1ccc(/C=N/NC(=O)c2c(-c3ccccc3)noc2C)c(O)c1,n,x,57,43,n,n,42
SMILES,SKKanGAS inh,PfHsp90 set2,tim23-1 inh,TIM10 inh,tim10-1 inh,tim10 confirm,tim23-1 confirm
C=CC[C@H](CC(=O)NCCO)C(=O)N[C@@H](COC(=O)[C@@H](CC=C)CC(=O)OC(C)(C)C)Cc1c[nH]c2ccccc12,x,n,n,n,n,x,x
Cc1ccc2c(c1)C(=O)C(=O)N2Cc1ccc(Br)cc1,x,n,68,n,n,x,n
COc1ccc(NS(=O)(=O)c2cc3c(cc2C)N(C(C)=O)CCO3)cc1OC,n,n,n,n,n,x,x
c1ccc(N2CC3COc4ccccc4C3=N2)cc1 (stereo unspecified),x,n,x,x,x,x,x
Cc1ccc(Nc2nc(N/N=C/c3c[nH]c4ccccc34)nc(N3CCOCC3)n2)cc1,n,n,n,n,n,x,x
CC1=C(C(=O)Nc2ccccc2C(=O)NCCCOC(C)C)SCCO1,n,n,n,n,n,x,x
Cc1nn(C)c(C(=O)N/N=C/c2cccc(Oc3ccccc3)c2)c1Br,n,x,52,n,n,x,40
CCNc1nc(N)nc(-c2cc(Cl)ccc2O)n1,n,n,56,50,n,n,n
Cc1ccc(C(=O)/C=C/c2ccccc2[N+](=O)[O-])cc1,n,n,59,50,n,38,62
CN1C(=S)N(c2cccnc2)C(=O)/C1=C\c1ccc(C(C)(C)C)cc1,n,u,55,55,n,56,46
CCc1nnc(NC(=O)CN2CCN(c3nc(-c4ccccc4)cs3)CC2)s1,n,n,50,n,n,x,41
N/C(=N\OC(=O)c1ccc(Cl)cc1Cl)c1ccc(Cl)cc1,n,n,82,79,n,85,67
CC(C)c1ccc(NC(=O)N2CCc3ccccc3C2)cc1,n,n,52,45,n,31,50
Cc1cc(S(=O)(=O)N2CCOCC2)ccc1OCC(=O)N1CCCC1,n,n,n,n,n,x,x
CCC(=O)Nc1cccc(NC(=O)c2cc3ccccc3o2)c1,n,n,n,n,n,x,x
COc1ccccc1[C@]1(C)ON(c2ccccc2C(F)(F)F)C1=O,x,n,69,63,n,58,n
CCc1ccc(/C=N/n2c(C3CCCCC3)n[nH]c2=S)cc1,u,n,n,n,n,x,x
Nc1ccc(-c2nc(-c3ccccc3)nc3ccccc23)cc1,n,n,67,56,n,54,57
O=C(Nc1ccc(Cl)cc1F)C1CCCN(C2=NS(=O)(=O)c3ccccc32)C1 (stereo unspecified),x,n,n,n,n,x,x
Cc1ccc(NC(=O)Nc2cccc([N+](=O)[O-])c2)cc1F,n,n,n,n,n,x,x
COC(=O)c1ccc(CSc2nc3ccccc3s2)o1,n,n,n,n,n,x,x
N/C(=N\OC(=O)c1cc(Cl)ccc1Cl)c1ccccn1,n,n,66,58,n,44,57
N#CC1=C(N2CCCCC2)c2cc3c(n2C1=O)CCCC3,n,n,52,44,n,33,57
O=C(Nc1ccc(-c2cn3ccccc3n2)cc1)c1cccs1,n,n,62,42,n,n,71
COc1ccc(C(=O)CSc2nnc(-c3ccc(C)cc3)o2)cc1,n,x,n,n,n,x,x
O=C(N/N=C/C(Cl)=C/c1ccccc1)c1ccco1,n,n,64,n,n,x,n
COc1ccc(N=C(C)C2=C(O)c3ccccc3C2=O)cc1,n,n,58,62,n,n,68
O=C(Nc1ccc2oc(-c3ccccc3)nc2c1)c1ccco1,n,n,51,64,n,n,79
CSc1nnc(C(C)(C)C)c(=O)n1/N=C/c1ccccc1,n,n,52.7,n,n,x,50.6
